Source: PubChem
FLuc counter: inhibits or activates purified firefly luciferase, miR-21 counter-screen | P08659 | purified FLuc, Km substrates, luminescence inhibition | Potency, µM (top dose mostly 57.5 µM), without a hit: at the highest dose activity change, negative = inhibition, hits mostly inhibitors | 6.9% of 360,000 active | AID 588342;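 note: plate controls were vehicle for no effect and reference inhibitor for full effect; nearly all actives have a fitted effect of over 55% in size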
Target sequence (P08659 whole entry, looked up): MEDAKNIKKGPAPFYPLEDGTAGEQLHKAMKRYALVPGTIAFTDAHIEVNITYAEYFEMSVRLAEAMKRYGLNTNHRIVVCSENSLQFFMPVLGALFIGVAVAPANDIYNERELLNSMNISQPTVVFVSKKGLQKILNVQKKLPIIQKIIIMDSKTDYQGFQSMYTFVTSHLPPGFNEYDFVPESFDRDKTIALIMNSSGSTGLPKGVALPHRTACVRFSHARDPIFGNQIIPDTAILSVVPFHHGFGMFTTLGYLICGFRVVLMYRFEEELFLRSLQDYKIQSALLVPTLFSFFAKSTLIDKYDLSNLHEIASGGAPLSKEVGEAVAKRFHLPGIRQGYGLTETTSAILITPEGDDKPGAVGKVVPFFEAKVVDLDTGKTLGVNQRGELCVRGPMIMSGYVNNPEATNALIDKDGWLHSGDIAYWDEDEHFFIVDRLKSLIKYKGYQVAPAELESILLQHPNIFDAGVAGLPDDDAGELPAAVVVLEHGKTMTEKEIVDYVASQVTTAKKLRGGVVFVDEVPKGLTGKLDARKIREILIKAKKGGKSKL
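Purified P. pyralis luciferase, 10 nM final, with Km-level 10 uM D-luciferin and 10 uM ATP in 50 mM Tris acetate pH 7.5, 10 mM Mg acetate, 0.01% Tween-20, 0.05% BSA; 6-point qHTS titration about 60 µM downward; luminescence read.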
Rab9 promoter act: Rab9 promoter activation; Huh7 Rab9 promoter-luciferase reporter, luminescence, 24 h; Potency, µM (titrated, usually from 9.22 µM), inactives show top-dose activation, negative = inhibition, usual class: activators; 2.8% of 320,000 active; note: % of control where 0% means no effect; nearly all actives have a fitted effect of over 60% in size
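Cells were plated at 1500 per well in reduced-serum medium with 10% FBS and left 2 h. Compound in DMSO was then added for 24 h at 37 °C. Reporter signal was read by luminescence after 10 min with luciferase detection reagent.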
NPC1 prom act: NPC1 promoter activation; AID 485313; 2.4% of 320,000 active; Potency, µM (series often up to 9.22 µM), inactives show top-dose activation, actives largely listed as activators; Huh7 NPC1 promoter luciferase reporter, 24 h; note: % of control where 0% means no effect; nearly all actives have a fitted effect of over 60% in size
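Cells: Huh7 expressing luciferase under the NPC1 promoter, 1500/well. Seeded 2 h, compound added, incubated 24 h at 37 °C. Luciferase reagent, 10 min ambient, then luminescence.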
ELG1 genotox: induces genotoxicity in HEK293T cells with luciferase-tagged ELG1. Potency, µM (top dose mostly 46 µM), without a hit: at the top dose activity change, positive = activation, usual class: activators. 1.3% of 330,000 active. HEK293T ELG1-luciferase reporter, luminescence, 16 h; note: % of control where 0% means no effect; nearly all actives have a fitted effect of over 60% in size
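Luminescence read-out: rising ELG1-luciferase signal, reflecting elevated ELG1 protein under genetic stress, flags genotoxic compounds. Cells were treated for 16 hr at 37 °C before ONE-Glo detection.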
SMN2 splice enh: increases expression of the SMN2 splice variant | AID 1458 | Potency, µM (series often up to 46.1 µM), for inactives: top-dose activity change, positive = activation, hits mostly activators | 2.8% of 210,000 active | HEK293 SMN2-luciferase splicing reporter, luminescence, 30-36 h; note: % of control where 0% means no effect; nearly all actives have a fitted effect of over 55% in size
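HEK293 cells carry an SMN2 […]–luciferase reporter in which exon 7 inclusion puts luciferase in frame. Cells were plated 10-12 h before compound addition, then incubated 30-36 h at 37C. ONE-Glo luminescence was read; sodium butyrate at 4.5 mM final served as control.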
ELG1 DNA repair: blocks ELG1-dependent DNA repair in HEK293T cells. Potency, µM (highest dose often 46.1 µM), for inactives: at the highest dose activity change, negative = inhibition, actives largely listed as inhibitors. 2.3% of 330,000 active. HEK293T ELG1-luciferase reporter, luminescence, 16 h; DNA damage induced by 5-fluorouridine; note: % is set by controls: 0 for no effect and ±100 for the full control effect; nearly all actives have a fitted effect of over 55% in size
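Step one: seed 2,000 cells per well. Step two: pin-transfer compound or DMSO alongside 5-fluorouridine. Step three: incubate 16 hr, 37 °C, 5% CO2. Step four: add ONE-Glo, wait 30 min, read luminescence.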
The depositor's hits bear a star; ? = inconclusive; . = not tested or not shown. Compounds with a hit are over-represented: about 9.2% of the library has one in this group of screens. Calls come from the whole dose curve; as a rule, active = well fitted curve in the direction sought with a large enough effect; inconclusive = small, poorly fitted or top-dose-only effect, or another doubt; inactive = no such curve, though single readings can be large; an effect the other way counts as inactive or inconclusive. Potency is the fitted concentration of half-maximal effect.

SMILES | FLuc counter | Rab9 promoter act | NPC1 prom act | ELG1 genotox | SMN2 splice enh | ELG1 DNA repair
COc1ccc(N2CCN(C(=O)CSc3nnc(-c4cc5ccccc5cc4O)n3C)CC2)cc1 | -5% | -3% | -4% | -20% | -53% | 11µM*
COc1ccccc1NC(=O)C(=O)NCCCN1CCCC1=O | -15% | 23% | 11% | 5% | . | ?
CN(C)S(=O)(=O)c1ccc(C(=O)NC2CC(=O)N(c3ccc4c(c3)OCCO4)C2)cc1 (centres undefined) | 1% | . | . | . | . | .
CCN(CC)CCOC(=O)c1ccc(NC(=O)c2cn(-c3ccccc3)nc2-c2cccs2)cc1 | 6µM* | 19% | 9% | ? | -100% | ?
Cc1ccc(SCC(=O)N=C2NC(=O)CS2)cc1 | 15µM* | 3% | -15% | 1% | . | 3%
CC(C)(C)c1ccc(OCC(=O)NNC(=S)NC(=O)c2ccccc2[N+](=O)[O-])c(Br)c1 | 27µM* | -2% | 1% | 4% | . | 5%
CC1CCN(c2nc3ccc(C(=O)O)cc3s2)CC1 | 0.21µM* | -49% | -48% | -23% | -53% | ?
CC1CCN(C(=O)COC(=O)C23CC4CC(CC(O)(C4)C2)C3)CC1 | -29% | 30% | 29% | 13% | . | ?
Cc1nn(-c2ccccc2)c(Cl)c1/C=N/NC(=O)OC(C)(C)C | 15µM* | 2µM* | 2.8µM* | 9% | 18µM* | ?
Oc1ccc(Cl)cc1C1=NNC(c2cccs2)C1 (centres undefined) | ? | 7% | -5% | -16% | . | ?
COc1ccc(N=Cc2ccc(-c3ccccc3)o2)cc1 | 3µM* | -12% | -3% | 12% | . | -11%
Cc1ccc2c(c1)nnn2C1CCN(C(=O)NC23CC4CC(CC(C4)C2)C3)CC1 | 5% | -2% | -3% | -4% | -3% | ?
Cc1cc(-c2nc3ccccc3c(=O)o2)ccc1[N+](=O)[O-] | 2.7µM* | 16% | 27% | ? | . | ?
COc1ccc(CCNC(=O)c2cc3n(n2)CCCN(Cc2ccc(C)cc2)C3=O)cc1OC | -8% | . | . | . | . | .
COc1ccc2nc(/N=C/c3c(C)[nH]n(-c4ccc(C)cc4C)c3=O)sc2c1 | 27µM* | 17% | 0% | 9% | 18% | ?
C/C(CC(=O)Nc1ccc(N(C)C)cc1)=N\NC(=O)c1ccccn1 | ? | 4% | 16% | ? | -6% | ?
CCN(CC)c1ccc(Nc2nc(-c3cccnc3)cs2)cc1 | 11µM* | 3.2µM* | 2.8µM* | 11% | . | ?
Cc1c(C)c2ccc(OCC(=O)N(C)C3CCS(=O)(=O)C3)c(C)c2oc1=O (centres undefined) | 6% | 0% | -13% | 6% | . | 13%
CCCc1cc(=O)n2[nH]c(-c3cccc(Br)c3)cc2n1 | 5.4µM* | ? | 2.8µM* | ? | . | ?
COc1ccc(-n2cc(-c3ccccc3)nc2SC)cc1 | 13µM* | ? | ? | ? | 20µM* | ?
COC(=O)c1cc2oc(C)cc2n1CC(=O)Nc1ccc(OC)c(OC)c1 | -5% | . | . | . | 0% | .
COc1cccc(-n2cc(C(=O)NCCCOC(C)C)c3ccccc3c2=O)c1 | 6% | 1% | -2% | -3% | . | -3%
CC(=O)Nc1ccc(NC(=O)c2cc(C)nn2-c2ccccc2)cc1 | -2% | 0% | 2% | 2% | 1% | 5%
CC(C)Cc1nc2oc3c(NCC(C)O)ncnc3c2c2c1CCCC2 (centres undefined) | ? | 7% | -4% | -7% | . | 15µM*
CCOC(=O)N1CCC(NC(=O)c2cc(C(=O)Nc3cccc(C(F)(F)F)c3)ccc2CO)CC1 | -11% | -6% | -13% | -8% | -51% | 8.2µM*
Cc1cc(C(=O)N/N=C/c2cc(Cl)cc([N+](=O)[O-])c2O)n[nH]1 | 27µM* | -3% | -3% | -8% | . | 13µM*
